# Source: PubChem BioAssay (National Center for Advancing Translational Sciences (NCATS))
# HT1080NT lethal: kills 2HG-producing HT-1080-NT fibrosarcoma cells | HT-1080-NT fibrosarcoma viability, CellTiter-Glo ATP luminescence, 48 h | Potency, µM (top dose mostly 46.1 µM), without a hit: at the highest dose activity, negative = less viability, usual class: cytotoxic | 360,000 tested, 1.6% active | AID 686970;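 also: NT is the 2HG producing partner of a matched IDH1 knockdown line; 0% = DMSO-treated cells and -100% = media-only wells without cells; nearly all actives have a fitted effect of over 55% in size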
#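 Compounds were tested in concentration-response format on HT-1080-NT cells for 48 hours at 37 degrees C. Cell viability came from CellTiter-Glo luminescence; curves were classified by r2, response magnitude and activity.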
# MCF10A rerep: inducers of DNA re-replication in MCF 10A breast cells; MCF 10A DNA re-replication, Hoechst nuclear intensity, 48 h; 350,000 tested, 2.9% active; Potency, µM (doses to about 46.1 µM), for inactives: at the highest dose activity, positive = re-replication, hits mostly activators; also: % of control where 0% means no effect; nearly all actives have a fitted effect of over 50% in size
# HT1080 IDH1KD tx: HT-1080 IDH1 knockdown cell toxicity (counter line) | HT-1080 IDH1 knockdown viability, ATP luminescence, 48 h | 360,000 tested, 2% active | AID 686971 | Potency, µM (top dose mostly 46.1 µM), without a hit: top-dose activity, negative = toxicity, actives largely listed as cytotoxic;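 also: 0% = DMSO wells and -100% = cell-free medium wells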
#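 Luminescent ATP read-out (CellTiter-Glo, 10 min at room temperature) after 48 h compound exposure at 37 °C gave viability of IDH1-knockdown HT-1080 cells. Activity was normalised to DMSO and cell-free wells, then fitted as concentration-response curves.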
# KB-3-1 tox: kills parental KB-3-1 adenocarcinoma cells; Potency, µM (doses to about 46.1 µM), actives largely listed as cytotoxic; KB-3-1 viability, CellTiter-Glo ATP luminescence, 72 h; 400,000 tested, 1.4% active; also: % is scaled to controls: 0 for no effect and ±100 for the full control effect; nearly all actives have a fitted effect of over 60% in size
#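 Screening of KB-3-1 cells (DMEM, 10% FBS, phenol-red free) ran from lowest to highest compound concentration; after 72 h at 37 °C viability was read luminescently and curves fitted.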
# KB-V1 MDR tox: KB-V1 MDR subline cytotoxicity | KB-V1 MDR cells viability, CellTiter-Glo, 72 h | 400,000 tested, 3.4% active | Potency, µM (titrated, usually from 46.1 µM), usual class: cytotoxic; also: % is scaled to controls: 0 for no effect and ±100 for the full control effect; nearly all actives have a fitted effect of over 60% in size
#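 KB-V1 cells (P-gp-expressing MDR subline of KB-3-1) in phenol-red-free DMEM with 10% FBS were exposed to library compounds over a concentration series for 72 h at 37 degrees C. Viability read by CellTiter-Glo luminescence; concentration-effect curves fitted after normalization.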
# SW480 rerep: induces DNA re-replication in SW480 colon adenocarcinoma cells | SW480 DNA re-replication, Hoechst DNA content imaging, 48 h | 340,000 tested, 1.8% active | AID 624297 | Potency, µM (series often up to 46.1 µM), without a hit: at the highest dose re-replication activation, usual class: activators; also: % of control where 0% means no effect; nearly all actives have a fitted effect of over 55% in size
#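 DNA re-replication was detected as more nuclei of elevated Hoechst intensity after 48 hr exposure to compound (23 nL pinned per well of 250 cells).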
# An asterisk follows results filed as active; i = inactive; ? = inconclusive; . = not tested or not shown; ! = a repeat was not active; [ ] = another dose, or the depositor's remark. In the library only some 7.9% were active in any assay of this set; here they are far more common. Calls follow the shape of the dose curve; as a rule, active = well fitted curve in the direction sought with a large enough effect; inconclusive = small, poorly fitted or top-dose-only effect, or another doubt; inactive = no such curve, though single readings can be large; an effect the other way counts as inactive or inconclusive. Potency is read from the fitted curve at half-maximal effect.
SMILES,HT1080NT lethal,MCF10A rerep,HT1080 IDH1KD tx,KB-3-1 tox,KB-V1 MDR tox,SW480 rerep
O=C(NNC1=C(C(=O)C(F)(F)F)CCC1)c1ccccc1O,23µM*,?,?,?,i,-3%[9.22 µM]
CCc1ccccc1N(C)C,.,.,.,i,i,.
Cc1ccccc1OCC(=O)Nc1ccc(-c2nc3cc(Cl)cc(Cl)c3o2)cc1,.,.,.,i,i,.
COc1ccc(CNC(=O)c2cc3c(=O)[nH]c4ccccc4c3n2C)c(OC)c1,.,.,.,i,i,.
CC(=C/c1ccccc1)/C=N/NC(=O)c1nnn(-c2nonc2N)c1CN1CCC(C)CC1,0%,6%,-2%,i,?,?
O=C(CSc1nc2c(oc3ccccc32)c(=O)n1-c1ccccc1)Nc1ccc(F)c(Cl)c1,.,.,.,i,i,.
S=C1NC(c2ccccc2)=NCN1c1ccc(Cl)cc1,9%,1%,1%,i,i,0%
Cc1ccc(C(=O)c2oc3ccccc3c2NC(=O)c2cc(-c3ccccc3)on2)cc1,.,.,.,i,i,.
COc1cc(NC(=O)C(C)C)ccc1NC(=O)c1cc2ccccc2o1,0%,-1%,4%,i,i,-7%
CCOc1ccc(C(=O)NCC(c2ccc3c(c2)OCO3)N2CCOCC2)cc1 (configuration not stated),.,.,.,i,i,.
COc1ccc(N2CCOCC2)c(NC(=O)COc2cccc(C)c2)c1,6%,-1%,0%,i,13µM*,-4%
CN(C)/C=C/C1=CC(=O)CC(C)(C)C1,-29%,?,21µM*,i,i,?
O=C(CN1C(=O)CCSc2ccccc21)Nc1ccc2c(c1)OCCO2,5%,-6%,-23%,i,13µM*,-3%
COc1ccc(C(=O)NC(c2ccco2)c2cc(Cl)c3cccnc3c2O)cc1 (configuration not stated),.,.,.,i,?,.
COc1ccc(Cl)cc1C(=O)Nc1ccccc1N1CCN(C)CC1,-7%,28%,-1%,i,5.8µM*,14%
C=CCn1c(SCC(=O)NC2CC2)nnc1-c1cccc(OC)c1,14%,1%,1%,i,i,-4%
Cn1c(=N)n(CC(=O)c2ccc(Br)s2)c2ccccc21,26µM*,29%,?,?,?,8%
O=C(O)c1ccccc1C=NNc1ccc([N+](=O)[O-])cn1,?,-23%,-2%,i,i,-3%
Cc1cccc(NC(=O)c2ccccc2O)c1C,?,-1%,-18%,i,16µM*,-18%
C/C(=N\Nc1cc(N2CCCCC2)nc(C)n1)c1ccc(Br)cc1,?,12µM*,?,?,?,?
CCN(c1cccc(C)c1)S(=O)(=O)c1c(C)nc2sc(C)cn2c1=O,.,.,.,i,i,.
COc1ccc(-n2nnc(C(=O)Nc3ccccc3F)c2N)cc1,.,.,.,i,i,.
CCc1ccccc1NC(=O)Cn1nnc(C(=O)NCc2cccs2)c1N,5.8µM*,?,4.1µM*,9.2µM*!,i,3.3µM*
CCC(C)N(C(=O)CSc1ncnc2sccc12)C1CCS(=O)(=O)C1 (configuration not stated),-4%,-2%,0%,i,i,0%
CN1CCN(C(=S)NC(=O)/C=C/c2cccc3ccccc23)CC1,10µM*,-3%,?,i,i,-1%
CCCCN1C=C(C(=O)OC)C(c2ccccc2C(F)(F)F)C(C(=O)OC)=C1,10%,2.9µM*,15%,i,i,9.2µM*
